The sample as a whole holds a higher share of hits than the screen did.
U2OS ROS induce = cancer cell ROS induction | ROS induction (% of piperlongumine), % at 10 µM | 46,000 tested, 2% active | U2OS ROS induction, H2DCF-DA fluorescence; in the data active means ROS induction above about 79%, passing the limit was not always enough
A number is an active result.

`C=CCN1C(=O)[C@@]2(O[C@@H](CCn3cc(CCO)nn3)[C@H]([Si](C)(C)c3ccc(OC)cc3)[C@H]2C)c2ccccc21` gave U2OS ROS induce inactive.
Screening N#CCSc1nc(C2CC2)cc(-c2ccc(F)cc2)c1C(N)=O returned U2OS ROS induce inactive.
`O=C(CCSc1ccccc1)NCc1ccco1` gave U2OS ROS induce inactive.
`COCCOC(=O)N1C(=O)[C@@]2(c3ccccc31)[C@H](C(=O)Nc1nc3ccccc3s1)[C@H]1C(=O)O[C@H](c3ccccc3)[C@H](c3ccccc3)N1[C@@H]2c1ccccc1OCCO` gave U2OS ROS induce inactive.
`CC(C)(Oc1ccc(Cl)cc1)C(=O)Nc1ccccc1-c1nc2ccccc2s1` gave U2OS ROS induce inactive.
`CCOc1ccc(NC(=O)N(CCC(C)C)C(C)c2cccs2)cc1` (configuration not stated) gave U2OS ROS induce inactive.
COC(=O)CN1C(c2ccccc2)=Nc2ccc(C)cc2C1c1ccccc1 (configuration not stated) was read as U2OS ROS induce inactive.
For COc1cccc(CN(C)C[C@H]2OCc3cnnn3CCCC(=O)N([C@@H](C)CO)C[C@H]2C)c1 the results were U2OS ROS induce 125.
For c1ccc(Cn2ccnc2SCc2nnc(-c3ccccc3)o2)cc1 the results were U2OS ROS induce 105.
`Cc1ccc(CN(C(=O)COc2c(F)c(F)c(F)c(F)c2F)C2CCS(=O)(=O)C2)o1` (configuration not stated) gave U2OS ROS induce inactive.
Screening CC(C)n1c(SCC(=O)Nc2ccccc2Cl)nc2cc(Cl)ccc21 returned U2OS ROS induce inactive.
`Cc1cc(C)c2c(=O)n(CC(=O)NCCc3ccc(Cl)cc3)sc2n1` gave U2OS ROS induce inactive.
For COc1ccccc1NC(=O)CSc1ncccn1 the results were U2OS ROS induce inactive.
`CCc1ccc(-n2nc3ccc(NC(=O)c4ccccc4Br)cc3n2)cc1` gave U2OS ROS induce inactive.
For CCc1ccc(/C=C2/C(=O)N(C3CCCCC3)C(=S)N2C)cc1 the results were U2OS ROS induce inactive.
Screening CC1=NN(C(=O)c2ccccc2)C(O)(C(F)(F)F)C1 (configuration not stated) returned U2OS ROS induce inactive.
Screening C[C@@H]1CN([C@H](C)CO)C(=O)Cc2cc(NC(=O)Cc3cn(C)c4ccccc34)ccc2O[C@H]1CN(C)Cc1ccccc1 returned U2OS ROS induce inactive.
For COc1ccccc1CNS(C)(=O)=O the results were U2OS ROS induce inactive.
For Cc1ccsc1-c1nc(CSCC(=O)O)c(C)o1 the results were U2OS ROS induce inactive.
`COc1ccccc1CN(C)C[C@H]1OCc2cnnn2CCCC(=O)N([C@H](C)CO)C[C@H]1C` gave U2OS ROS induce 113.
For O=C(O)c1ccccc1C(=O)NCc1ccccc1Cl the results were U2OS ROS induce inactive.
`CCC1(c2ccccc2)NC(=S)N(c2ccccc2)N1` (configuration not stated) gave U2OS ROS induce inactive.
Screening O=C1/C(=C/c2ccc(O)cc2)SC(=S)N1CCc1ccccc1 returned U2OS ROS induce 127.
`CCCCN1C(=O)S/C(=C\c2cc(C)n(C)c2C)C1=O` gave U2OS ROS induce inactive.
CCOC(=O)N1CCC(n2c(SCC(=O)c3ccccc3)nc3ccccc3c2=O)CC1 was read as U2OS ROS induce inactive.
Screening C[C@@H]1CCCCO[C@H](CN(C)Cc2ccncc2)[C@@H](C)CN([C@H](C)CO)C(=O)c2cc(NC(=O)C3CCCCC3)ccc2O1 returned U2OS ROS induce inactive.
For Cc1cc(Cl)ccc1OCCCC(=O)NC1CCSC1=O (configuration not stated) the results were U2OS ROS induce inactive.
C[C@H]1CN([C@@H](C)CO)C(=O)Cc2cc(NC(=O)Nc3ccc4c(c3)OCO4)ccc2O[C@H]1CN(C)C(=O)Nc1ccc2c(c1)OCO2 was read as U2OS ROS induce inactive.
Screening COc1ccc(C#Cc2ccc3c(c2)[C@]2(C(=O)N3)[C@H](c3ccccc3OCCO)N3[C@H](c4ccccc4)[C@H](c4ccccc4)OC(=O)[C@H]3[C@@H]2C(=O)N2CCN(c3ncccn3)CC2)cc1 returned U2OS ROS induce inactive.
C[C@@H]1CN([C@@H](C)CO)C(=O)Cc2cc(NC(=O)Cc3cn(C)c4ccccc34)ccc2O[C@@H]1CN(C)Cc1ccc(C(=O)O)cc1 was read as U2OS ROS induce inactive.
Screening CCOC(=O)c1c2c(n3ccccc13)C(=O)c1ccccc1C2=O returned U2OS ROS induce 210.
Cc1cc(C)c2c(-n3cccc3)c(C(=O)N3CCC(C)CC3)sc2n1 was read as U2OS ROS induce inactive.
CNC(=O)CSc1cn(CC(=O)N2CCC(C)CC2)c2ccccc12 was read as U2OS ROS induce inactive.

Source: PubChem BioAssay (Broad Institute)
